Consider 20 compounds from PubChem BioAssay (NCATS).

Records with an inconclusive call do not appear. Values without a mark were called inactive. Activity calls are given as the source filed them. Calls come from the whole dose curve; as a rule, active = well fitted curve in the direction sought with a large enough effect; inconclusive = small, poorly fitted or top-dose-only effect, or another doubt; inactive = no such curve, though single readings can be large; an effect the other way counts as inactive or inconclusive.

In assay [1] the target is Rap guanine nucleotide exchange factor 3 (Homo sapiens) (UniProt O95398). The experiment in a line: Confirmatory qHTS for antagonist of cAMP-regulated guanine nucleotide exchange factor 3 (EPAC1) (AID 1645880). Note: nearly all actives have a fitted effect of over 55% in size. Note: potency is the fitted concentration of half-maximal effect. The gist of the method: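 Released BODIPY-GDP fluoresces less than Rap1-bound BODIPY-GDP; the signal is followed at 480/540 nm at 5-min intervals over 30 min, after 5 min at room temperature. Reactions contain 100 nM EPAC1, 250 nM RAP1B-BODIPY-GDP and 50 uM GDP; results are normalized to ATA and DMSO.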
(In general: qHTS replaces the single test concentration by a dilution series.)

The target is the same in assay [2]. As to the kind of experiment: Confirmatory qHTS for agonist of cAMP-regulated guanine nucleotide exchange factor 3 (EPAC1) (AID 1645881).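 For activation: EPAC1 catalysed release of BODIPY-GDP from Rap1B seen as fluorescence loss; 100% = effect of cAMP agonist control.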 Note: nearly all actives have a fitted effect of over 75% in size. Note: potency is the fitted concentration of half-maximal effect.
The target of assay [3] is Rap guanine nucleotide exchange factor 4 (Homo sapiens) (UniProt Q8WZA2). The experiment in a line: Confirmatory qHTS for agonist of cAMP-regulated guanine nucleotide exchange factor 4 (EPAC2) (AID 1645884).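 Note: nucleotide exchange releases bodipy-GDP from Rap1 and this lowers its fluorescence; % is set by controls: 0 for no effect and ±100 for the full control effect; nearly all actives have a fitted effect of over 65% in size.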
Assay [4] shares this target. As to the kind of experiment: Confirmatory qHTS for antagonist of cAMP-regulated guanine nucleotide exchange factor 4 (EPAC2) (AID 1645885). For activity change, negative = inhibition: % is set by controls: 0 for no effect and ±100 for the full control effect. Note: nearly all actives have a fitted effect of over 25% in size. Note: potency is the fitted concentration of half-maximal effect.
For assay [5], the target named is Rap guanine nucleotide exchange factor 3 (Homo sapiens) (UniProt O95398). The experiment in a line: Counterscreen qHTS for antagonist of cAMP-regulated guanine nucleotide exchange factor 3 (EPAC1) (AID 1645888). Note: % of control where 0% means no effect. The gist of the method:
(§1)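 Measured: fluorescence of BODIPY-GDP bound to Rap1B, which falls as exchange proceeds. Conditions include 50 uM competing GDP, 5 and 30 min reads, and a later cAMP challenge for antagonist detection.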
A general note: The purpose of a counterscreen is to sort out artefacts and off-target activity.

The target is the same in assay [6]. The experiment in a line: Counterscreen qHTS for agonist of cAMP-regulated guanine nucleotide exchange factor 3 (EPAC1) (AID 1645889). For activation: % of control where 0% means no effect. Note: nearly all actives have a fitted effect of over 40% in size. Note: potency is the fitted concentration of half-maximal effect. The gist of the method:
as §1

Chain of Rap guanine nucleotide exchange factor 3 (Homo sapiens) (O95398 whole entry, looked up): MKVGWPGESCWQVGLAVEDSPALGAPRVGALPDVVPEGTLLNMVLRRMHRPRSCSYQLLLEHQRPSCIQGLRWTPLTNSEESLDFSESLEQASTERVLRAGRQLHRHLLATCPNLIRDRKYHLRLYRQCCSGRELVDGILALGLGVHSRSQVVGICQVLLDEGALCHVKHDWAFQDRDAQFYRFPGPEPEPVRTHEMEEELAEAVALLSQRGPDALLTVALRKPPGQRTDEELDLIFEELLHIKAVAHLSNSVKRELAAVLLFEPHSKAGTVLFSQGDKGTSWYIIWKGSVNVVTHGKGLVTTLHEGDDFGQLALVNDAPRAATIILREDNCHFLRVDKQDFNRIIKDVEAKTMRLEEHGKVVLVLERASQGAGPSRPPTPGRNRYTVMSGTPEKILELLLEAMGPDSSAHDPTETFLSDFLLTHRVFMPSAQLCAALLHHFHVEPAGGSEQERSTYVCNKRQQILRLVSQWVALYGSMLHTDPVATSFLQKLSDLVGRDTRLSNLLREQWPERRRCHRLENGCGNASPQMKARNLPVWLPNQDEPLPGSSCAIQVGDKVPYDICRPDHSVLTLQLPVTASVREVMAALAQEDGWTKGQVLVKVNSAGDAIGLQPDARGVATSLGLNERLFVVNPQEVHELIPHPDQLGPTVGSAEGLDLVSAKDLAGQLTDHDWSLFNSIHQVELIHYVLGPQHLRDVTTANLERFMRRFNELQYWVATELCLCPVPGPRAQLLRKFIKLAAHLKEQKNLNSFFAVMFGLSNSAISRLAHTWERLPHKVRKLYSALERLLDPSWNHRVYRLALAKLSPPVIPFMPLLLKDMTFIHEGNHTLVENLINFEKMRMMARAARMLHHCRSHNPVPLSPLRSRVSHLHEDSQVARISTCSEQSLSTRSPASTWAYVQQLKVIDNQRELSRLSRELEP
Chain of Rap guanine nucleotide exchange factor 4 (Homo sapiens) (Q8WZA2 whole entry, looked up): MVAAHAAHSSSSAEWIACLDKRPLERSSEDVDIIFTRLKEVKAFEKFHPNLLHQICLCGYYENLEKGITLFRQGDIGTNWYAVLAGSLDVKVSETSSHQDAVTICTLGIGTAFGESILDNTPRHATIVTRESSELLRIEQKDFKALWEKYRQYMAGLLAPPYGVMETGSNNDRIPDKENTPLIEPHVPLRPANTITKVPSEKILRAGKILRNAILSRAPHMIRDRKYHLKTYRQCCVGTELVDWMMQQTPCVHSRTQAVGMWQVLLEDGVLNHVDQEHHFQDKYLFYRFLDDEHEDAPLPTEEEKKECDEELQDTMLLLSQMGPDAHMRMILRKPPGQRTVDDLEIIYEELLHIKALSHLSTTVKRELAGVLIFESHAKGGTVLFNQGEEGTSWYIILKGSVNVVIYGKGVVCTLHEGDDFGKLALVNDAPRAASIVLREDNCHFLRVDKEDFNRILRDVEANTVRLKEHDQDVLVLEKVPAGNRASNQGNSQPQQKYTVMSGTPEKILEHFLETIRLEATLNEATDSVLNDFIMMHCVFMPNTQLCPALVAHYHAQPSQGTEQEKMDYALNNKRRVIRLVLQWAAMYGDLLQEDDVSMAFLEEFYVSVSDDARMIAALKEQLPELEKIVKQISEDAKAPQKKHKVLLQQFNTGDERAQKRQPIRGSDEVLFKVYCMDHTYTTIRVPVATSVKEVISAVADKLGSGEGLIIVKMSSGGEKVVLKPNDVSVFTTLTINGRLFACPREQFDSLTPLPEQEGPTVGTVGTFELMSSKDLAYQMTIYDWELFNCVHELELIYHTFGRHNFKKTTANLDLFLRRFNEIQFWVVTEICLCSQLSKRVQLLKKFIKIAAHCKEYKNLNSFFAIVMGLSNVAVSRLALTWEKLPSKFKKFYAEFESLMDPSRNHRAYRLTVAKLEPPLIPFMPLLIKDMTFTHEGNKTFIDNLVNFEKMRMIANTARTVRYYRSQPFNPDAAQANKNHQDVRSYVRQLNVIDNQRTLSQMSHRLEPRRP

Take `CC(Sc1nncn1C)C(=O)Nc1nnc(C(C)C)s1` (stereo not given): the Potency result in assay [1], in assay [2], in assay [3], in assay [4], in assay [5] and in assay [6] was “inactive” in each case.

Consider `COc1cc(CC(=O)Nc2ccccc2N2CCCCC2)cc(OC)c1OC`, for which the Potency result in assay [1], in assay [2], in assay [3], in assay [4], in assay [5] and in assay [6] was “inactive” throughout.

On to `Clc1c(Cl)c(Cl)c2n[nH]nc2c1Cl`, for which the Potency in assay [1] is 75.7 µM (active); in assay [4], 19 µM (active). Besides, the Potency result in assay [2], in assay [3], in assay [5] and in assay [6] was “inactive” throughout.

On to `CC1CCCCC1Nc1nc2ccc(Cl)cc2n2cnnc12` (stereo not given), for which the Potency entry in assay [1], in assay [2], in assay [3], in assay [4], in assay [5] and in assay [6] was “inactive” throughout.

Take `CCOC(=O)c1sc(NC(=O)c2ccncc2)nc1C`: the Potency entry in assay [1], in assay [2], in assay [3], in assay [4], in assay [5] and in assay [6] was “inactive” in each case.

For the compound `O=C1C(Cl)=C(N2CCC(C(=O)O)CC2)C(=O)c2ccccc21`, the Potency result in assay [1], in assay [2], in assay [3], in assay [4] and in assay [5] was “inactive” each time. The Potency in assay [6] was 15.8 µM (active).

Take `Nc1ccc2ccccc2c1C(=O)c1ccccc1`: the Potency entry in assay [1], in assay [2], in assay [3], in assay [4], in assay [5] and in assay [6] was “inactive” each time.

For the compound `Cc1ccc(S(=O)(=O)/N=C2/NC(=O)/C(=C\c3cc(Br)cc(Br)c3O)S2)cc1`, the Potency in assay [1] was 16.9 µM (active). The Potency entry in assay [2], in assay [3], in assay [4], in assay [5] and in assay [6] was “inactive” each time.

For the compound `Cc1ccc(S(=O)(=O)N2CCCCC2)cc1C(=O)NCCC1=CCCCC1`, the Potency entry in assay [1], in assay [2], in assay [3], in assay [4], in assay [5] and in assay [6] was “inactive” each time.

On to `COc1cccc(OCCOc2ccc(/C=C3\C(=N)N4N=C(S(C)(=O)=O)SC4=NC3=O)cc2OC)c1`, for which the Potency in assay [1] is 37.9 µM (active). The Potency result in assay [2], in assay [3], in assay [4], in assay [5] and in assay [6] was “inactive” each time.

Take `C/C(=C\C(=O)c1ccccc1)Nc1ccc(O)cc1`: the Potency entry in assay [1], in assay [2] and in assay [4] was “inactive” throughout. The activation in assay [3] is 3.61% [at 17.1 µM, percent relative to cAMP agonist control]; in assay [6], 29.9% [at 30.8 µM]. In addition, the activity change, negative = inhibition in assay [5] is -14.8% [at 30.8 µM].

Turning to `CCCCN(C(=O)CSCC(=O)Nc1ccc(C)cc1)c1c(N)n(CCCC)c(=O)[nH]c1=O`, the Potency entry in assay [1], in assay [2] and in assay [4] was “inactive” each time. Besides, the activation in assay [3] is 4% [at 17.1 µM, percent relative to cAMP agonist control]; in assay [6], 6.23% [at 30.8 µM]. Besides, the activity change, negative = inhibition in assay [5] is -21.2% [at 30.8 µM].

Turning to `O=C(NCCCn1ccnc1)c1cc(-c2cccnc2)nc2ccc(Br)cc12`, the Potency entry in assay [1], in assay [2], in assay [3], in assay [4], in assay [5] and in assay [6] was “inactive” each time.

As to `O=C(O)CCCCCN1C(=O)/C(=C/c2cn(-c3ccccc3)nc2-c2cccs2)SC1=S`, the Potency result in assay [1] and in assay [4] was “inactive” throughout. Besides, the Potency is 79.4 µM (active) in assay [2] and 14.1 µM (active) in assay [6]. In addition, in assay [3], the activation was 17.7% [at 17.1 µM, percent relative to cAMP agonist control]. Besides, the activity change, negative = inhibition in assay [5] is 39% [at 30.8 µM].

On to `CN1CCN(C(c2ccccc2Cl)c2sc3nc(-c4ccco4)nn3c2O)CC1` (stereo not given), for which the Potency entry in assay [1], in assay [2], in assay [3], in assay [5] and in assay [6] was “inactive” throughout. Moreover, the outcome in assay [4] is “inactive [at 12.7 µM]”.

For `O=C(CCNC(=O)c1ccc(Br)cc1)Nc1ccccc1N1CCOCC1`, the Potency result in assay [1], in assay [2], in assay [3], in assay [4], in assay [5] and in assay [6] was “inactive” in each case.

Consider `CCN1C(=O)/C(=C/C=C2/SCCN2C)SC1=S`, for which the Potency entry in assay [1] and in assay [4] was “inactive” throughout. The values for the Potency in assay [2] and in assay [6] were 79.4 µM (active) and 11.2 µM (active), respectively. Also, in assay [3], the activation is 20% [at 17.1 µM, percent relative to cAMP agonist control]. For the same compound, the activity change, negative = inhibition in assay [5] is 0.532% [at 30.8 µM].

Regarding `COc1ccc(C2CC(=O)n3c(nc4ccccc43)S2)cc1OC` (stereo not given), the Potency result in assay [1], in assay [2] and in assay [4] was “inactive” throughout. Moreover, the activation in assay [3] was 2.96% [at 17.1 µM, percent relative to cAMP agonist control]; in assay [6], 6.35% [at 30.8 µM]. Moreover, in assay [5], the activity change, negative = inhibition is 10.2% [at 30.8 µM].

In the case of `CCCCC(=O)N(c1ccc(C(=O)O)cc1)c1nc(-c2ccc(Cl)cc2)c(CC)s1`, the Potency in assay [1] is 50.1 µM (active). The Potency entry in assay [2] and in assay [4] was “inactive” each time. The activation in assay [3] is 5.89% [at 17.1 µM, percent relative to cAMP agonist control]; in assay [6], 19.6% [at 30.8 µM]. Besides, the activity change, negative = inhibition in assay [5] is -5.84% [at 30.8 µM].

With `CS/C(N)=N/N=C/c1c(O)ccc2ccccc12`, the Potency in assay [1] was 21.3 µM (active). The Potency result in assay [2], in assay [3], in assay [4], in assay [5] and in assay [6] was “inactive” each time.
